Source: PubChem (National Center for Advancing Translational Sciences (NCATS))
An excerpt weighted towards active compounds, which were near 19% of everything screened.
KB-V1 cytotox – KB-V1 MDR subline cytotoxicity; KB-V1 MDR cells viability, CellTiter-Glo, 72 h; Potency, µM (titrated, usually from 46.1 µM), most hits filed as cytotoxic; 400,000 compounds, 3.4% hits; AID 1347076; note: nearly all actives have a fitted effect of over 60% in size
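In this primary screen, KB-V1 cells overexpressing P-gp are incubated with library compounds (lowest to highest concentration) for 72 h at 37 degrees C before a luminescent ATP viability read.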
TDP1 cell noCPT – qHTS for Inhibitors of human tyrosyl-DNA phosphodiesterase 1 (TDP1): qHTS in cells in absence of CPT | DT40 Tdp1-/- hTDP1 cells, no CPT, ATP luminescence, 48 h | Potency, µM (doses to about 46.2 µM), for inactives: at the highest dose activity change, negative = growth inhibition, actives largely listed as inhibitors | 420,000 compounds, 15% hits | AID 686978, 2013; note: nearly all actives have a fitted effect of over 55% in size
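Growth kinetics read by CellTiter-Glo luminescence after ≥48 hr at 37 °C. Cells: DT40 Tdp1-/- stably carrying human TDP1, 400 per well, compound exposure in the absence of CPT (DMSO vehicle).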
HT1080-NT tox – kills 2HG-producing HT-1080-NT fibrosarcoma cells; Potency, µM (titrated, usually from 46.1 µM), without a hit: at the highest dose activity, negative = less viability, usual class: cytotoxic; HT-1080-NT fibrosarcoma viability, CellTiter-Glo ATP luminescence, 48 h; 360,000 compounds, 1.6% hits; AID 686970;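 note: NT is the 2HG producing partner of a matched IDH1 knockdown line; 0% = DMSO-treated cells and -100% = media-only wells without cells; nearly all actives have a fitted effect of over 55% in size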
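Viability of the 2HG-overproducing fibrosarcoma line after 48 hours of compound exposure at 37 degrees C was determined by luminescence with CellTiter-Glo, and concentration-effect curves were then fitted and categorized.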
TDP1 cell CPT – DT40-hTDP1 cell growth loss with CPT | chicken DT40 Tdp1-/-;hTDP1 cells + 20 nM CPT, ATP luminescence, 48 h | Potency, µM (titrated, usually from 46.2 µM), for the others: top-dose activity change, negative = growth inhibition, most hits filed as inhibitors | 420,000 compounds, 12% hits | AID 686979; note: nearly all actives have a fitted effect of over 55% in size
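Cell growth measured by CellTiter-Glo luminescence after a minimum 48 h, 37 C compound exposure with 20 nM CPT in Tdp1-knockout DT40 cells stably expressing hTDP1, seeded 400/well; qHTS titration format.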
HT1080 IDH1KD tx – HT-1080 IDH1 knockdown cell toxicity (counter line) | Potency, µM (series often up to 46.1 µM), for the others: at the top dose activity, negative = toxicity, most hits filed as cytotoxic | HT-1080 IDH1 knockdown viability, ATP luminescence, 48 h | 360,000 compounds, 2% hits;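 note: 0% = DMSO wells and -100% = cell-free medium wells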
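Cytotoxicity counter-line: IDH1KD HT-1080, 48 h, CellTiter-Glo. Curves classed by r2, magnitude and activity.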
KB-3-1 tox – kills parental KB-3-1 adenocarcinoma cells | AID 1347075 | 400,000 compounds, 1.4% hits | KB-3-1 viability, CellTiter-Glo ATP luminescence, 72 h | Potency, µM (top dose mostly 46.1 µM), most hits filed as cytotoxic; note: nearly all actives have a fitted effect of over 60% in size
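Here the drug-naive KB-3-1 line serves as comparator for MDR sub-line selectivity; cells received compound titrations, 72 h at 37 °C, then CellTiter-Glo readout.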
* hit, by the source's call; i = inactive; ? = inconclusive; . = not tested or not shown. Calls come from the whole dose curve; as a rule, active = well fitted curve in the direction sought with a large enough effect; inconclusive = small, poorly fitted or top-dose-only effect, or another doubt; inactive = no such curve, though single readings can be large; an effect the other way counts as inactive or inconclusive. Unless noted, % is set by controls: 0 for no effect and ±100 for the full control effect; potency is the fitted concentration of half-maximal effect.

SMILES	KB-V1 cytotox	TDP1 cell noCPT	HT1080-NT tox	TDP1 cell CPT	HT1080 IDH1KD tx	KB-3-1 tox
CN(C)c1c(Cl)cc(/C=C/c2ccnc3ccccc23)cc1Br	16µM*	3.5µM*	.	4.5µM*	.	18µM*
COc1ccc(Br)cc1CNC(=O)CCSCc1ccc(C)cc1	.	?	.	-28%	.	.
COC(=O)c1ccc(NC(=S)N2CCN(Cc3ccc(Cl)cc3)CC2)cc1	?	16µM*	?	?	?	i
COc1cccc(NC(=O)Cn2c(=O)n(CCCCC(=O)NCCc3ccccc3)c(=O)c3ccccc32)c1	i	?	.	?	.	i
COc1cc2c(cc1OC)-c1cc(Nc3ccc(N(C)C)cc3)nc(=O)n1CC2	i	?	-9%	-17%	-8%	i
Cn1c(=O)c2c(nc(CN3CCCCC3)n2Cc2c(F)cccc2Cl)n(C)c1=O	i	23µM*	2%	?	12%	i
COc1cccc(-c2cc(=O)c3cc(NC(=O)c4ccccc4)ccc3[nH]2)c1	i	4.1µM*	3.7µM*	4.6µM*	3.7µM*	1.6µM*
CCC(=O)N(C1=C(NC(C)C)C(=O)c2ccccc2C1=O)C(C)C	?	9.2µM*	-16%	21µM*	-3%	?
COc1ccc(NC(=O)CCN2CCN(CCO)CC2)c(OC)c1	i	-11%	.	-10%	.	i
CC1Nc2ncnc(N3CCc4ccccc4C3)c2N(Cc2ccccc2)C1=O (stereo unspecified)	i	?	?	21µM*	?	i
COc1cccc(C#Cc2ccc3c(c2)O[C@H](CN(C)C)[C@@H](C)CN([C@@H](C)CO)S3(=O)=O)c1	i	?	-23%	?	-27%	i
CC(C)CNS(=O)(=O)c1ccc(CCC(=O)N2CCN(Cc3ccc4c(c3)OCO4)CC2)cc1	?	18µM*	-5%	13µM*	-25%	i
CC(=O)C1=C(O)C(=O)N(C)C1c1ccccc1[N+](=O)[O-] (stereo unspecified)	i	-26%	-2%	-4%	-6%	i
Cc1ccccc1CS(=O)(=O)c1ncc(Cl)c(C(=O)Nc2nnc(C(C)C)s2)n1	.	10µM*	.	8.2µM*	.	.
CCCCN(C(=O)c1ccc([N+](=O)[O-])o1)c1c(N)n(CCCC)c(=O)[nH]c1=O	i	-17%	-1%	?	3%	i
Cc1ccc(C)c(C(O)c2ncc(-c3cccc(F)c3)[nH]2)c1 (stereo unspecified)	i	-29%	26%	-4%	23%	i
COc1ccc(C2c3[nH]c4ccccc4c3CCN2CCCn2cccn2)c(C)c1C (stereo unspecified)	i	13µM*	?	12µM*	?	i
N=c1sccn1CC(=O)Nc1cccc(S(N)(=O)=O)c1	i	11%	-1%	8%	-4%	i
COCC(=O)N1CCC(c2nc3ccccc3[nH]2)CC1	?	-12%	-2%	-7%	-2%	i
CCOc1ccc(CCN2C(=S)N([C@@H](CC(C)C)CN3CCC[C@@H]3CN3C(=S)NC[C@@H]3CC(C)C)C[C@@H]2CC(C)C)cc1	i	?	-14%	?	4%	i
NNc1ncnc2sc3c(c12)CCC3	i	18µM*	0%	8.2µM*	-12%	?
CCOc1ccc(NC(=O)CN(C)C(=O)CSCc2cccc(C)c2)cc1OCC	i	-5%	3%	-23%	1%	i
COc1ccc(CN(C)C(=O)c2cc(-c3ccc(OC)c(OC)c3)nc3ccccc23)c(OC)c1	i	18µM*	-9%	16µM*	-20%	i
O=C(CCc1ccccc1)Nc1ccc2c(c1)C(=O)OC2	i	-18%	2%	9%	1%	i
